Rows were chosen to be rich in hits. Some 27% of all compounds tested hit in one or more screens of this group.
sEH act: increases human soluble epoxide hydrolase activity; P34913; purified human sEH enzymatic activity, activator screen; activation, % at 2 µM; 0.04% of 91,000 active; AID 717; in the data active means activation above about 37%
Target sequence (P34913 whole entry, looked up): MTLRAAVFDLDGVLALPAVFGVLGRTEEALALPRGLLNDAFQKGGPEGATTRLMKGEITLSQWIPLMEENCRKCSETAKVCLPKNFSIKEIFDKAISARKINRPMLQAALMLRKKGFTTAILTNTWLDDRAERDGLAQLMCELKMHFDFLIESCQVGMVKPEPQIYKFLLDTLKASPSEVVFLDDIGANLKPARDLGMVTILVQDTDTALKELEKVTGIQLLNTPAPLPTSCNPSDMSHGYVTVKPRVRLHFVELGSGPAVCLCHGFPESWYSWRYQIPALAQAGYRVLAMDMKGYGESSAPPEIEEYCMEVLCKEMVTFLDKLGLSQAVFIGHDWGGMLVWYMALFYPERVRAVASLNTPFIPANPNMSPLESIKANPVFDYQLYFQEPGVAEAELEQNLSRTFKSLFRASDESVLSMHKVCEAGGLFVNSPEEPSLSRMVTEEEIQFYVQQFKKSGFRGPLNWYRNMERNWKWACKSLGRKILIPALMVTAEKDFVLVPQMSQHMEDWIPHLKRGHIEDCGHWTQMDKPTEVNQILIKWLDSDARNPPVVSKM
CYP2C19 inh: blocks human cytochrome P450 2C19; P33261; CYP2C19 Supersomes, luciferin-H EGE luminescence, 30 min; inhibition, % at 5 µM; 21% of 96,000 active; AID 778;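 active means CYP2C19 inhibition above a set limit at 5 µM in the primary screen, cut at about 50% in these data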
sEH inhibitor: blocks human soluble epoxide hydrolase activity. P34913. recombinant human sEH enzymatic activity assay. inhibition, % at 2 µM. 0.34% of 91,000 active. AID 707; in the data active means inhibition above about 80%
CYP2C9 inhib: inhibitors of human CYP2C9; 20% of 96,000 active; inhibition, % at 5 µM; CYP2C9 Supersomes, luciferin-H conversion, luminescence; AID 777; P11712;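 active means blocking of liver enzyme CYP2C9 beyond about 50% at 5 µM, limit read from the data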
CYP2C19 act: cytochrome P450 2C19 (human) activation | P33261 | recombinant CYP2C19, luciferin-H EGE luminescence; hits give high values; 0 = fully inhibited enzyme, 1 = untreated enzyme | activation factor at 5 µM | 96,000 tested, under 10 active | AID 1025;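 active means activation factor of at least 2 at 5 µM in the primary screen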
CYP2C9 activ: CYP2C9 (human) activation; activation factor at 5 µM; recombinant CYP2C9, luciferin-H conversion, luminescence; hits give high values; factor 1 = untreated enzyme, 0 = blocked; AID 1024; 1.4% of 96,000 active;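 active means activation factor of 2 or more for CYP2C9 at a 5 µM dose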
A number is an active result.

Screening CC1CC(C)CN(CCOc2ccc(Cl)cc2Cl)C1 (stereo unspecified) returned sEH act inactive, CYP2C19 inh 98.4, sEH inhibitor inactive, CYP2C9 inhib inactive, CYP2C19 act inactive and CYP2C9 activ inactive.
Cc1cc2c(=O)n(CC(=O)NCC(=O)N3CCN(Cc4ccccc4)CC3)cnc2s1 was read as CYP2C19 inh inactive, CYP2C9 inhib 52, CYP2C19 act inactive and CYP2C9 activ inactive.
C=CCNc1ncnc2c1[nH]c1ccc(Cl)cc12 was read as sEH act inactive, CYP2C19 inh inactive, sEH inhibitor inactive, CYP2C9 inhib 64, CYP2C19 act inactive and CYP2C9 activ inactive.
`CCn1cc(/C=N/N=C2\CCC3C4CCc5cc(O)ccc5C4CC[C@]23C)c(C)n1` (stereo partly specified) gave sEH act inactive, CYP2C19 inh inactive, sEH inhibitor inactive, CYP2C9 inhib 67.5, CYP2C19 act inactive and CYP2C9 activ inactive.
CCn1c(C)nc2cc(S(=O)(=O)C(F)(F)F)ccc21 was read as sEH act inactive and sEH inhibitor inactive.
For O=C(O)CCc1ccc(-c2cccs2)n1-c1ccc(C(=O)O)cc1 the results were CYP2C19 inh inactive, CYP2C9 inhib inactive, CYP2C19 act inactive and CYP2C9 activ 2.
For Cn1cc(S(=O)(=O)CC(=O)Nc2ccc3c(c2)OCCO3)c2ccccc21 the results were sEH act inactive and sEH inhibitor inactive.
For CCC(CC)NC(=O)c1cc2c(C)nn(Cc3ccccc3Cl)c2s1 the results were sEH act inactive, CYP2C19 inh inactive, sEH inhibitor inactive, CYP2C9 inhib 71, CYP2C19 act inactive and CYP2C9 activ inactive.
CCNC(=S)NNC(=O)c1cc(-c2cc(C)ccc2C)nc2ccccc12 was read as sEH act inactive, CYP2C19 inh inactive, sEH inhibitor inactive, CYP2C9 inhib 66.2, CYP2C19 act inactive and CYP2C9 activ inactive.
For Cc1cc(C(C)(C)C)cc(C)c1COC(=O)C1CCC(=O)N1 (stereo unspecified) the results were sEH act inactive, CYP2C19 inh 62.6, sEH inhibitor inactive, CYP2C9 inhib inactive, CYP2C19 act inactive and CYP2C9 activ inactive.
For Cc1cc(NC(=O)COc2nnc(-c3ccccc3)c3ccccc23)no1 the results were sEH act inactive, CYP2C19 inh 52, sEH inhibitor inactive, CYP2C9 inhib 63, CYP2C19 act inactive and CYP2C9 activ inactive.
O=C(Oc1cccc(NC(=O)c2ccco2)c1)c1cccc(S(=O)(=O)N2CCCCC2)c1 was read as sEH act inactive, CYP2C19 inh inactive, sEH inhibitor inactive, CYP2C9 inhib inactive, CYP2C19 act inactive and CYP2C9 activ inactive.
Screening CCC(C)NC(=O)c1ccccc1NC(=O)COc1ccc(OC)cc1 (stereo unspecified) returned sEH act inactive, CYP2C19 inh 51, sEH inhibitor inactive, CYP2C9 inhib 73, CYP2C19 act inactive and CYP2C9 activ inactive.
`O=C(CC(=O)c1ccccc1)Nc1ccc2c(c1)OCCO2` gave sEH act inactive, CYP2C19 inh inactive, sEH inhibitor inactive, CYP2C9 inhib inactive, CYP2C19 act inactive and CYP2C9 activ inactive.
For COc1ccc(CN2CCn3ncc(C(=O)Nc4cc(C)cc(C)c4)c3C2=O)cc1 the results were sEH act inactive, CYP2C19 inh inactive, sEH inhibitor inactive, CYP2C9 inhib inactive, CYP2C19 act inactive and CYP2C9 activ inactive.
For COc1cccc(-n2nc(-c3ccnn3-c3ccc(C)cc3)c(=O)n(C)c2=O)c1 the results were sEH act inactive, CYP2C19 inh 89.4, sEH inhibitor inactive, CYP2C9 inhib 83.5, CYP2C19 act inactive and CYP2C9 activ inactive.
COc1ccccc1N=Cc1nc(-c2ccccc2)oc1OC(C)=O was read as sEH act inactive and sEH inhibitor inactive.
Screening Cn1c(SCC(=O)N2CCCCC2)nc2cccnc21 returned sEH act inactive, CYP2C19 inh inactive, sEH inhibitor inactive, CYP2C9 inhib inactive, CYP2C19 act inactive and CYP2C9 activ inactive.
COCCCN1C(=O)c2ccc(C(=O)Nc3ccc(OC)cc3)cc2C1=O was read as sEH act inactive, CYP2C19 inh inactive, sEH inhibitor inactive, CYP2C9 inhib inactive, CYP2C19 act inactive and CYP2C9 activ inactive.
`Cc1cc(C)n(C(=O)C2CCCN2S(=O)(=O)c2ccc(Cl)cc2)n1` (stereo unspecified) gave sEH act inactive, CYP2C19 inh inactive, sEH inhibitor inactive, CYP2C9 inhib inactive, CYP2C19 act inactive and CYP2C9 activ inactive.
`Cc1cccc(NC(=O)N(C)Cc2cccs2)c1` gave sEH act inactive, CYP2C19 inh inactive, sEH inhibitor inactive, CYP2C9 inhib inactive, CYP2C19 act inactive and CYP2C9 activ inactive.
Screening CCCCNC(=O)c1sc2ncnc(N3CCc4ccccc4C3)c2c1C returned sEH act inactive, CYP2C19 inh inactive, sEH inhibitor inactive, CYP2C9 inhib 94, CYP2C19 act inactive and CYP2C9 activ inactive.
For C1CCc2c(nnc3c2-c2nonc2CC3)C1 the results were sEH act inactive, CYP2C19 inh inactive, sEH inhibitor inactive, CYP2C9 inhib inactive, CYP2C19 act inactive and CYP2C9 activ inactive.
`Cc1ccc(OCCC(=O)Nc2c(C)n(C)n(-c3ccccc3)c2=O)cc1` gave sEH act inactive, CYP2C19 inh inactive, sEH inhibitor inactive, CYP2C9 inhib inactive, CYP2C19 act inactive and CYP2C9 activ inactive.
O=C(OCC(=O)N1CCN(C(=O)c2ccco2)CC1)c1ccccc1OCc1ccc(Cl)cc1 was read as CYP2C19 inh inactive, CYP2C9 inhib 77, CYP2C19 act inactive and CYP2C9 activ inactive.
For O=C(NCCc1ccccc1)C1CCCN(S(=O)(=O)c2cnc[nH]2)C1 (stereo unspecified) the results were CYP2C19 inh 85, CYP2C9 inhib 59, CYP2C19 act inactive and CYP2C9 activ inactive.
For CCOC(=O)C1CCN(C(=O)c2oc3ccc(S(=O)(=O)N4CC(C)CC(C)C4)cc3c2C)CC1 (stereo unspecified) the results were sEH act inactive, CYP2C19 inh inactive, sEH inhibitor inactive, CYP2C9 inhib inactive, CYP2C19 act inactive and CYP2C9 activ inactive.
Screening Cc1nc2n(n1)C(c1ccccc1)C1=C(CC(c3ccco3)CC1=O)N2 (stereo unspecified) returned sEH act inactive, CYP2C19 inh inactive, sEH inhibitor inactive, CYP2C9 inhib inactive, CYP2C19 act inactive and CYP2C9 activ inactive.
Screening c1cc2nncn2nc1N1CCCC1 returned sEH act inactive, CYP2C19 inh 53, sEH inhibitor inactive, CYP2C9 inhib inactive, CYP2C19 act inactive and CYP2C9 activ inactive.
Screening CCCCn1nnnc1SCC(=O)Nc1ccc(C)cc1 returned sEH act inactive, CYP2C19 inh 71, sEH inhibitor inactive, CYP2C9 inhib inactive, CYP2C19 act inactive and CYP2C9 activ inactive.
Screening Cc1ccc(CN(c2ccc(C(=O)Nc3ccc4c(c3)OCO4)cc2)S(C)(=O)=O)cc1 returned sEH act inactive, CYP2C19 inh inactive, sEH inhibitor inactive, CYP2C9 inhib inactive, CYP2C19 act inactive and CYP2C9 activ inactive.
